From PubChem BioAssay

Test: HepG2 liver cancer cell viability effects, profiling panel, resazurin fluorescence, 24 h, PK04 Diversity Set (AID 1172); note: test concentration not given here
Details: higher = more signal

Row | SMILES | z-score
1 | O=C1OCCC=C[C@H]2OC34C=CCN(Cn5nnc6ccccc65)C(=O)[C@H]3N(CCCCCCO)C(=O)[C@@H]4C12 (some centres not stated) | -0.677
2 | O=C1C[C@@](C(=O)NCCN2CCOCC2)(c2ccc([N+](=O)[O-])cc2)[C@@H](c2ccc(CO)cc2I)N1C1CCCCC1 | 0.95
3 | NC(=O)N1C(=O)C2C(C1=O)C1C=C(CCCO)C2C(c2cccs2)N1Cc1cccc(OC(F)(F)F)c1 (configuration not stated) | 0.0214
4 | C=C(/C(=C/C[C@H](OC(C)=O)c1ccccc1OCCO)c1cc(C(=O)OC)ccc1OC)C(C)C | -0.169
5 | CCCC[C@@H](O)C1=C(COc2ccccc2)C[C@H]2C(=O)N(C)C(=O)[C@H]2[C@H]1CO | -0.0624
6 | O=C1NC(=O)C2C1C=CC(C(O)c1cccc3ccccc13)N2Nc1ccc(Cl)cc1Cl (configuration not stated) | -2.01
7 | COc1ccc(-c2cc3c(c(CCc4ccccc4)n2)[Si](C(C)C)(C(C)C)OC3)cn1 | 1.09
8 | COC(=O)[C@@]1(Cc2ccc(F)cc2)[C@H]2c3cc(C(=O)N4CCCC4)n(CCc4ccc(O)c(O)c4)c3C[C@H]2CN1C(=O)c1ccccc1 | -1.48
9 | CC1=C[C@@]2(CO)C(=O)[C@]3(CO3)[C@@H]1[C@H]1[C@]2(C)C=C(CO)C(=O)[C@]12CO2 | 0.693
10 | O=C(NCC(F)(F)F)[C@@H]1c2ccccc2C(=O)N(Cc2ccc(OC(F)(F)F)cc2)[C@H]1c1ccc(CO)cc1 | 1.09
11 | COC(=O)Cn1c(C(=O)N(C)C)cc2c1C[C@H]1CN(C(=O)c3ccccc3)[C@@](Cc3ccc(F)cc3)(C(=O)OC)[C@@H]21 | -0.836
12 | COc1ccc([Si](C)(C)[C@H]2[C@H](CC(=O)N(CCO)Cc3ccccc3)O[C@@]3(C(=O)N(Cc4cccc(N5CCOC5=O)c4)c4ccccc43)[C@@H]2C)cc1 | -2.5
